Holding throughout (assay): NCI-60 one-dose screen, 48 h (100 = growth as untreated, 0 = no growth, -100 = all killed)
Holding throughout (conditions): 10 µM unless noted

Experiment [1] relates to NCI-H23 lung.
For experiment [2], the system named is NCI-H226 lung.
The test system of experiment [3] is NCI-H322M lung.
The test system of experiment [4] is HOP-62 NSCLC.
The subject of experiment [5] is NCI-H460 lung.
Experiment [6] has as its system HOP-92 NSCLC.
For experiment [7], the system named is NCI-H522 lung.
Experiment [8] relates to A549/ATCC NSCLC.
Experiment [9] has as its system 786-0 renal.
Experiment [10] has as its system COLO 205 colon.
Experiment [11] deals with DU-145 prostate.
Experiment [12] deals with K-562 leukemia.
Experiment [13] has as its system MALME-3M melanoma.
Experiment [14] concerns MDA-MB-231 breast.
Experiment [15] deals with SF-268 CNS.
Experiment [16] concerns SF-295 CNS.
Experiment [17] has as its system SF-539 CNS.
In experiment [18] the test system is M14 melanoma.
The subject of experiment [19] is RXF 393 renal.

Data on eight compounds can be found in PubChem BioAssay (NCI).

Each structure is given as a SMILES string. The panel holds about 83,000 compounds, 20% with a hit somewhere; the sample as a whole holds those more often.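 96-well plates, one dose, 48 hours. Percent growth reported; active if below 10.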 Values without a mark were called inactive. Activity calls are given as the source filed them.

For the compound `N#Cc1c(NC(=O)c2cccs2)[n+]([O-])c2ccc(F)cc2[n+]1[O-]`, the growth is 98.5% in experiment [1]; 88.6% in experiment [2]; 99.1% in experiment [3]; 68.1% in experiment [4]; 99.1% in [5]; 73.3% in [6]. In addition, the growth in experiment [7] was 87%; in [8], 106%; in experiment [9], 103%; in [10], 86.1%; in experiment [11], 103%; in experiment [12], 91.3%. The growth in experiment [13] was 92.4%; in experiment [14], 87.2%; in experiment [15] it was 101%; in [16], 100%; in [17], 98.1%; in experiment [18] it was 101%.

In the case of `Cc1cc2c(-c3nc4ccccn4c3Nc3cccc4ccccc34)c(O)c(O)cc2c(O)c1-c1c(C)cc2c(-c3nc4ccccn4c3Nc3cccc4ccccc34)c(O)c(O)cc2c1O`, the growth is 12.4% in experiment [1]; 46.6% in experiment [2]; 59.4% in [3]; 37.9% in experiment [4]; 3.9% (active) in [5]; 9.86% (active) in experiment [6]. In addition, the growth in [7] is 32%; in experiment [8], 16.1%; in experiment [9] it was 68%; in experiment [10] it was 28%; in experiment [11], 31.4%; in experiment [12], 15.2%. Besides, the growth was 10.8% in [13]; 23.3% in [14]; 39.6% in experiment [19]; 30.9% in experiment [15]; 13.1% in experiment [16]; 20.4% in experiment [17]. Further, in experiment [18], the growth is 27.2%.

As to `CC(C)=CCc1cc2c(cc1O)C1=C(C(=O)C3=C(C1=O)S(=O)(=O)CCN3)C(C=C(C)C)O2` (configuration not stated), the growth was -35.9% (active) in [1]; -54.1% (active) in experiment [2]; -76.2% (active) in experiment [3]; -52.7% (active) in experiment [4]; -50.4% (active) in [5]; -11.7% (active) in experiment [6]. Besides, the growth is -50.8% (active) in experiment [7]; -42.4% (active) in experiment [8]; -12.3% (active) in experiment [9]; -69.8% (active) in [10]; -97.1% (active) in experiment [11]; 0.919% (active) in [12]. Besides, the growth in experiment [13] is -96.1% (active); in experiment [14], 1.47% (active); in experiment [19], -76.2% (active); in experiment [15], -0.0427% (active); in experiment [16], -65.9% (active); in experiment [17], -100% (active). In experiment [18], the growth is -89.1% (active).

Regarding `Nc1ncnc2c1ccn2-c1cccc(NC(=O)c2ccc(N3CCOCC3)c(C(F)(F)F)c2)c1`, the growth in experiment [1] is 49.8%; in [2], 60%; in [3], 80.6%; in experiment [4], 71.3%; in [5] it was 28.8%; in experiment [6], 20.5%. Moreover, the growth in experiment [7] is 18.7%; in experiment [8], 28.1%; in experiment [9], 86.4%; in experiment [10], 49%; in experiment [11], 57.8%; in experiment [12] it was 21%. Moreover, the growth is 65.3% in experiment [13]; 46.6% in [14]; 19.4% in experiment [19]; 55% in [15]; 28.6% in experiment [16]; 46.9% in experiment [17]. For the same compound, the growth in experiment [18] was 44.5%.

`COc1cc(-c2nc(C(=O)Nc3ccc(C)cc3)nn2-c2ccc(F)c(F)c2)cc(OC)c1OC`: the growth in [1] was 97.1%; in experiment [2], 102%; in [3], 96%; in [4], 86%; in experiment [5] it was 106%; in experiment [6], 114%. In addition, the growth was 48% in [7]; 96.2% in experiment [8]; 98.6% in experiment [9]; 95.8% in experiment [10]; 100% in experiment [11]; 101% in [12]. Also, the growth in experiment [13] was 89%; in experiment [14] it was 96.1%; in experiment [19], 116%; in experiment [15], 89.2%; in [16], 94%; in experiment [17], 107%. For the same compound, the growth in experiment [18] is 94.6%.

Turning to `C=CC[n+]1c(/C=C/C=C2\N(C)c3ccccc3C2(C)C)sc2ccc(OC)cc21`, the growth was 11.6% in experiment [1]; 10.8% in [2]; 26.2% in experiment [3]; 14.4% in [4]; 7.84% (active) in [5]; -4.42% (active) in experiment [6]. The growth was 3.52% (active) in [7]; 16.6% in experiment [8]; 26.8% in experiment [9]; -37.4% (active) in experiment [10]; 25.6% in experiment [11]; 10.3% in experiment [12]. Further, the growth was 5.31% (active) in [13]; 26.1% in experiment [14]; 32.7% in experiment [15]; -17.7% (active) in experiment [16]; 25.7% in experiment [17].

As to `COc1ccc2c(CCCc3ccc(Cl)cc3Cl)c3[n+](cc2c1OC)CCc1cc2c(cc1-3)OCO2`, the growth in experiment [1] is -12.2% (active); in [2], 14.6%; in experiment [3] it was 35.9%; in [4], 13.8%; in experiment [5] it was 4.66% (active); in experiment [6] it was 0.488% (active). For the same compound, the growth in [7] is -12.4% (active); in experiment [8], 11.9%; in experiment [9], 16.5%; in experiment [10], -59.6% (active); in [11], 17.9%; in experiment [12], 6.33% (active). Besides, the growth in [13] was -28.7% (active); in experiment [14], -10% (active); in experiment [15], 12.9%; in experiment [16], -19.3% (active); in experiment [17], -46.3% (active); in [18] it was -24.5% (active).

For the compound `COc1cc(NCCN(CC(C)C)CC(C)C)c2ncc(C)cc2c1`, the growth is 42% in experiment [1]; 90.5% in [2]; 82.9% in experiment [3]; 51.5% in [4]; 60.4% in experiment [5]; 132% in experiment [6]. The growth in experiment [7] was 73.2%; in experiment [8] it was 31.7%; in experiment [9] it was 91.3%; in experiment [10] it was 49.6%; in [11], 71.4%; in [12] it was 34.2%. Moreover, the growth was 66.7% in [13]; 50.3% in experiment [14]; 71.1% in experiment [15]; 64.6% in [16]; 97.7% in experiment [17]; 61% in experiment [18].
